Counter-ions that a name gives are not always drawn.
The compounds below were run on Danio rerio larvae (5 dpf) (assay: combined upward orientation toward moving lines (periods 7-14) minus DMSO control (percentage points); higher = more orientation with moving lines than DMSO larvae). Conditions: 10 µM; exposure time: 3 h pre-incubation + 3 h imaging.
Method: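 Wild-type 5 dpf zebrafish larvae (n=48 per drug, 96-well plates, 28.5 °C) were exposed to Tocris FDA-approved library compounds at 10 µM (0.1% DMSO) for 3 h before and 3 h during imaging. Images were taken every 6 s during visual (moving coloured lines) and acoustic stimuli, and larvae were tracked with the DeepLabCut-based Z-LaP Tracker. Each behavioural measure is the treated-group mean minus the DMSO vehicle control mean (n=844), in percentage points. This mapping covers compounds with 4-character plate codes.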

Going from `CC1=Nc2ccc(Cl)cc2S(=O)(=O)N1` [Diazoxide] to `CN1CC2c3ccccc3Oc3ccc(Cl)cc3C2C1` (stereo not given) [Asenapine maleate], the “combined upward orientation toward moving lines” value falls from -1.53 to -7.05.

Going from `CC(=O)NC[C@H]1CN(c2ccc(N3CCOCC3)c(F)c2)C(=O)O1` [Linezolid] to `CCOC(=O)c1ncn2c1CN(C)C(=O)c1cc(F)ccc1-2` [Flumazenil], the “combined upward orientation toward moving lines” value rises from 0.95 to 2.99.

Compared with `CCC(=O)O[C@]1(C(=O)SCF)[C@H](C)C[C@H]2[C@@H]3C[C@H](F)C4=CC(=O)C=C[C@]4(C)[C@@]3(F)[C@@H](O)C[C@@]21C` [Fluticasone propionate], `C[C@H]1C[C@@H]2[C@H]([C@@H](O)C[C@@]3(C)[C@H]2CC[C@]3(O)C(=O)CO)[C@@]2(C)C=CC(=O)C=C12` [Methylprednisolone] is higher in “combined upward orientation toward moving lines” value: -9.35 for the first, -7.43 for the second.

Compared with `CN(C)CCC[C@@]1(c2ccc(F)cc2)OCc2cc(C#N)ccc21` [Escitalopram oxalate], `CC/C(=C(\c1ccccc1)c1ccc(OCCN(C)C)cc1)c1ccccc1` [Tamoxifen citrate] is lower in “combined upward orientation toward moving lines” value: -1.11 for the first, -3.88 for the second.

First: NS(=O)(=O)c1cc(C(=O)O)c(NCc2ccco2)cc1Cl [Furosemide]
Second: CCCCNc1cc(C(=O)O)cc(S(N)(=O)=O)c1Oc1ccccc1 [Bumetanide]
The “combined upward orientation toward moving lines” value of the first is higher: -2.41 for the first, -3.42 for the second.

Going from `COc1cc(Nc2c(C#N)cnc3cc(OCCCN4CCN(C)CC4)c(OC)cc23)c(Cl)cc1Cl` [Bosutinib] to `O=C(Nc1c(Cl)cncc1Cl)c1ccc(OC(F)F)c(OCC2CC2)c1` [Roflumilast], the “combined upward orientation toward moving lines” value rises from -2.87 to -2.52.

First: Cc1c(-c2ccc(O)cc2)n(Cc2ccc(OCCN3CCCCCC3)cc2)c2ccc(O)cc12 [Bazedoxifene acetate]
Second: CCOc1nc2cccc(C(=O)O)c2n1Cc1ccc(-c2ccccc2-c2nnn[nH]2)cc1 [Candesartan]
The “combined upward orientation toward moving lines” value of the first is lower: 1.97 for the first, 2.56 for the second.

Compared with `CCOC(=O)N1CCC(=C2c3ccc(Cl)cc3CCc3cccnc32)CC1` [Loratidine], `COc1ccc(Cl)cc1C(=O)NCCc1ccc(S(=O)(=O)NC(=O)NC2CCCCC2)cc1` [Glibenclamide] is lower in “combined upward orientation toward moving lines” value: -3.52 for the first, -10.9 for the second.

Going from `CC(C)(C#N)c1cc(Cn2cncn2)cc(C(C)(C)C#N)c1` [Anastrozole] to `N#Cc1ccc(C(c2ccc(C#N)cc2)n2cncn2)cc1` [Letrozole], the “combined upward orientation toward moving lines” value falls from -0.152 to -1.71.

Compared with `Clc1ccccc1C(c1ccccc1)(c1ccccc1)n1ccnc1` [Clotrimazole], `NC(=O)N1c2ccccc2C=Cc2ccccc21` [Carbamazepine] is higher in “combined upward orientation toward moving lines” value: -3.91 for the first, -1.82 for the second.

First: CC(C)c1nc(CN(C)C(=O)N[C@H](C(=O)N[C@@H](Cc2ccccc2)C[C@H](O)[C@H](Cc2ccccc2)NC(=O)OCc2cncs2)C(C)C)cs1 [Ritonavir]
Second: CC(C)CN(C[C@@H](O)[C@H](Cc1ccccc1)NC(=O)O[C@H]1CO[C@H]2OCC[C@H]21)S(=O)(=O)c1ccc(N)cc1 [Darunavir]
The “combined upward orientation toward moving lines” value of the first is lower: -4.18 for the first, 0.247 for the second.

Compared with `Cc1ccc(O)c([C@H](CCN(C(C)C)C(C)C)c2ccccc2)c1` [Tolterodine L-tartrate], `CC(C)n1c(/C=C/C(O)CC(O)CC(=O)O)c(-c2ccc(F)cc2)c2ccccc21` (stereo not given) [Fluvastatin sodium] is higher in “combined upward orientation toward moving lines” value: 0.814 for the first, 1.58 for the second.

Compared with `CC(C)C(=O)OCC(=O)[C@@]12O[C@H](C3CCCCC3)O[C@@H]1C[C@H]1[C@@H]3CCC4=CC(=O)C=C[C@]4(C)[C@H]3[C@@H](O)C[C@@]12C` [Ciclesonide], `CC(=O)O[C@]1(C(C)=O)CC[C@H]2[C@@H]3C=C(C)C4=CC(=O)CC[C@]4(C)[C@H]3CC[C@@]21C` [Megestrol Acetate] is higher in “combined upward orientation toward moving lines” value: -8.95 for the first, -1.8 for the second.

Compared with `CCCCC1=NC2(CCCC2)C(=O)N1Cc1ccc(-c2ccccc2-c2nnn[nH]2)cc1` [Irbesartan], `CCc1ccc(CCOc2ccc(CC3SC(=O)NC3=O)cc2)nc1` (stereo not given) [Pioglitazone hydrochloride] is higher in “combined upward orientation toward moving lines” value: -8.87 for the first, -3.8 for the second.

Going from `CNC(=O)c1ccccc1Sc1ccc2c(/C=C/c3ccccn3)n[nH]c2c1` [Axitinib] to `O=C(O)c1cc(/N=N/c2ccc(S(=O)(=O)Nc3ccccn3)cc2)ccc1O` [Sulfasalazine], the “combined upward orientation toward moving lines” value falls from 4.21 to -3.42.

Going from `Cc1nnc(C(C)C)n1C1C[C@H]2CC[C@@H](C1)N2CC[C@H](NC(=O)C1CCC(F)(F)CC1)c1ccccc1` (stereo in doubt) [Maraviroc] to `CC(C)c1ccc2oc3nc(N)c(C(=O)O)cc3c(=O)c2c1` [Amlexanox], the “combined upward orientation toward moving lines” value falls from -1.2 to -5.36.

Going from `CCCN(CCC)S(=O)(=O)c1ccc(C(=O)O)cc1` [Probenecid] to `C/C(O)=C(\C#N)C(=O)Nc1ccc(C(F)(F)F)cc1` [Teriflunomide], the “combined upward orientation toward moving lines” value rises from -6.67 to -3.07.

Going from `Cc1cccc(C)c1OCC(C)N` (stereo not given) [Mexiletine hydrochloride] to `Cc1ccc(N(CC2=NCCN2)c2cccc(O)c2)cc1` [Phentolamine Mesylate], the “combined upward orientation toward moving lines” value rises from -1.93 to 4.89.

Going from `O=C(NCC1CCCCN1)c1cc(OCC(F)(F)F)ccc1OCC(F)(F)F` (stereo not given) [Flecainide acetate] to `CC(CCc1ccc(O)cc1)NCCc1ccc(O)c(O)c1` (stereo not given) [Dobutamine hydrochloride], the “combined upward orientation toward moving lines” value rises from -3.7 to 0.917.

Going from `Clc1ccc(COC(Cn2ccnc2)c2ccc(Cl)cc2Cl)c(Cl)c1` (stereo not given) [Miconazole nitrate] to `C=C1[C@H](CO)[C@@H](O)C[C@@H]1n1cnc2c(=O)[nH]c(N)nc21` [Entecavir], the “combined upward orientation toward moving lines” value falls from -3.31 to -3.62.
